# HTT ATP protect = cytoprotection in Huntington HTT-Q103 PC12 cell model | PC12 HTT-Q103 induced, cytoprotection, ATP luminescence, 40 h | 0.14% of 230,000 active | AID 1471 | Potency, µM (doses to about 56.4 µM), for the others: cytoprotection (ATP increase), actives largely listed as activators; active = well fitted curve in the direction sought with a large enough effect; inconclusive = small, poorly fitted or top-dose-only effect, or another doubt; inactive = no such curve, though single readings can be large; an effect the other way counts as inactive or inconclusive; also: % of control where 0% means no effect; nearly all actives have a fitted effect of over 45% in size
#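 Huntington model: PC12 line, ecdysone-inducible HTTQ103 exon1–GFP, tebufenozide 100 nM. Test articles in a dose series. Endpoint luminescence from cellular ATP.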
# HPGD inh = HPGD (human) dehydrogenase inhibition; P15428; purified HPGD, NADH fluorescence kinetic, PGE2 substrate; Potency, µM, without a hit: at the highest dose activity change, negative = inhibition, actives largely listed as inhibitors; 4.3% of 150,000 active; AID 894; also: % is scaled to controls: 0 for no effect and ±100 for the full control effect
#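 NADH formation kinetics: reaction with 30 uM PGE2 and 1 mM NAD+ (final), 20 nM enzyme, Tris-HCl pH 8 with Tween 20, after 15 min compound preincubation at room temperature. Fluorescence change, last versus first of five reads.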
# Lamin A splicing = changes lamin A minigene splicing in HeLa cells. HeLa LMNA splicing GFP/RFP minigene ratio, 48 h. Potency, µM (top dose mostly 46.1 µM), without a hit: at the highest dose ratio change, negative = inhibition, hits mostly inhibitors. 0.01% of 200,000 active. AID 1487; active = well fitted inhibition curve with a large enough effect in the signal ratio, with a control signal flat, not every such curve was filed as active; inconclusive = small, poorly fitted or top-dose-only effect, or effect the other way, or a change in a side signal; the % refers to the signal ratio; also: % is scaled to controls: 0 for no effect and ±100 for the full control effect
#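 S3 HeLa cells stably expressing lamin A-EGFP splicing minigene plus DsRed2, 600 cells/well, 48 h compound exposure at 37C. Laser-scanning cytometry; analysed as GFP (500-530 nm)/RFP (575-640 nm) total intensity ratio; 0.5% DMSO vehicle.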
# HttQ103 aggreg = reduces HttQ103-GFP aggregates in PC12 cells; PC12 HttQ103-GFP aggregates, Acumen cytometry, 40 h; Potency, µM (titrated, usually from 46.1 µM), for the others: at the top dose activity change, negative = inhibition, actives largely listed as inhibitors; 1.1% of 220,000 active; AID 1688; active = well fitted curve in the direction sought with a large enough effect; inconclusive = small, poorly fitted or top-dose-only effect, or another doubt; inactive = no such curve, though single readings can be large; an effect the other way counts as inactive or inconclusive; also: % is scaled to controls: 0 for no effect and ±100 for the full control effect; nearly all actives have a fitted effect of over 60% in size
#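 PC12 cells with ecdysone-inducible HTT exon1 Q103-GFP, induced by 100 nM tebufenozide, given compounds in a concentration series. GFP aggregates (1–25 um, 6 SD above background) counted in lysates by laser-scanning cytometry, 488 nm excitation.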
# ALDH1A1 inh = inhibitors of human aldehyde dehydrogenase 1A1; Purified ALDH1A1, NADH fluorescence, propionaldehyde substrate; Potency, µM (doses to about 75.3 µM), for inactives: top-dose activity, negative = inhibition, actives largely listed as inhibitors; 7.3% of 220,000 active; AID 1030;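 also: plate controls were no enzyme wells and a reference inhibitor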
# Target sequence (P00352 whole entry, looked up): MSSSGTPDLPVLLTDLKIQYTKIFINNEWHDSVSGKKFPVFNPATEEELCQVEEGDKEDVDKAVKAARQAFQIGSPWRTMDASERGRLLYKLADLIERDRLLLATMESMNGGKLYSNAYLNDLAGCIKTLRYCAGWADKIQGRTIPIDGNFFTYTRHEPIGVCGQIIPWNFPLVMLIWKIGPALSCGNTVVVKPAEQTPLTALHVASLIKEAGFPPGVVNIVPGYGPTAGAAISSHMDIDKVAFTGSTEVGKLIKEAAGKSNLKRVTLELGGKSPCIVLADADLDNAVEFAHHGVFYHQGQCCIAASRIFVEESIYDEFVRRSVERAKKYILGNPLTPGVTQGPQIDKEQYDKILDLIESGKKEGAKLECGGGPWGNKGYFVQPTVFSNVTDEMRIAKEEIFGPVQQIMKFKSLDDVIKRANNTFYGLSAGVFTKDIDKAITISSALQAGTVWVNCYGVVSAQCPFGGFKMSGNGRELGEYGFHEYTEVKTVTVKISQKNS
# Starred values were filed as active, the others as inactive; ? = inconclusive; / = no result shown; [ ] = dose if it differs, or a comment. A selection: hits, their analogues and other compounds. The true share with any hit is near 8.8%. Unless noted, calls follow the shape of the dose curve; as a rule, active = well fitted inhibition curve with a large enough effect (not every such curve was filed as active); inconclusive = small, poorly fitted or top-dose-only effect, or another doubt; inactive = no such curve, though single readings can be large or run the other way. Potency is read from the fitted curve at half-maximal effect.
SMILES,HTT ATP protect,HPGD inh,Lamin A splicing,HttQ103 aggreg,ALDH1A1 inh
CCOC(=O)C1=C(C)NC(C)=C(C(=O)OCC)C1c1ccccc1C=CC(=O)OC(C)(C)C,-344%,/,?,?,/
O=C(CCl)c1ccc2[nH]c(=O)oc2c1,25%[10 µM],/,-4%[46 µM],3%[9.22 µM],0.28µM*
O=c1c2ccccc2c(C=NCCCN2CCOCC2)c(O)n1Cc1ccccc1,-19%[10 µM],-27%,?,1%,14µM*
COc1cccc(/C=N/n2c(-c3n[nH]c4c3CCC4)n[nH]c2=S)c1O,-20%[10 µM],?,-6%,-12%,?
CCn1c(C)cc(=S)c2ccccc21,-9%,-5%,-10%,?,4µM*
COC(C(=O)Nc1ccc(S(=O)(=O)Nc2cccc3ccccc23)cc1)c1ccccc1 (stereo unspecified),-8%[10 µM],-4%,-24%,1%,?
CC(OC(=O)c1cccs1)C(=O)NCc1ccco1 (stereo unspecified),2%[10 µM],-25%,5%,-14%,13%
COc1ccc(C(=O)NCCn2ccc3ccccc32)c(OC)c1,8%,?,?,-32%,10µM*
CCOc1cc(/C=N/n2cnnc2)ccc1OCC(=O)Nc1ccccc1OC,-9%,?,-4%,2%,?
Cc1ccc(C(=O)OCc2cc(=O)n3nc(CC(C)C)sc3n2)cc1,/,/,7%[46 µM],/,/
CC(C)C1=CC2=CC[C@@H]3[C@](C)(CCC[C@@]3(C)C(=O)O)[C@H]2CC1,25%,/,?,15%,/
COc1ccccc1NS(=O)(=O)c1cc(NC(=O)C2CCCC2)ccc1N1CCOCC1,5%[10 µM],/,?,?,10µM*
CCCNC(=S)NCCN1CCCCC1,-1%[1.9 µM],5%,-3%,1%,35µM*
CCNC(=O)OCC(CC)NC(=O)OCC(C)C (stereo unspecified),-4%,-8%,-9%,5%,1%
O=C1C=C(N2CCCCCC2)C2(CCCCC2)O1,/,/,/,/,8.9µM*
Nc1ccc(-c2cc(N)n(-c3ccccc3)n2)cc1,-22%[10 µM],-21%,4%,16%[9.22 µM],11µM*
O=C(CCSc1ccc(Cl)cc1)NC1CCCCC1,8%,4.5µM*,25%,27%,11%
CCCCNC(C(=O)Nc1ccc([N+](=O)[O-])cc1Br)c1ccccc1 (stereo unspecified),/,-9%,?,1%,?
COc1ccc2c(c1)Cc1sc(NC(=O)c3cccnc3)nc1-2,-32%,/,-16%[46 µM],18%,3.5µM*
CC(SC#N)C(=O)C12CC3CC(CC(C3)C1)C2 (stereo unspecified),?,/,/,12%,8.9µM*
CCOc1cc(N2CCOCC2)c(OCC)cc1NC(=O)c1c(-c2ccccc2Cl)noc1C,-8%,/,8%[9.22 µM],3%,?
COC(=O)C1C(=O)N2CCCSC2=C(C#N)C1c1cccs1 (stereo unspecified),-16%[10 µM],-7%,4%,3%,6.3µM*
O=C(/C(=N/N=C/c1ccc(O)c(O)c1O)c1ccccc1)c1ccccc1,17%[0.074 µM],2µM*,?,-13%,6%
CC1CCN(c2cc3c(cc2F)c(=O)c(S(=O)(=O)c2ccc(Cl)cc2)cn3C)CC1,/,/,17%[46 µM],/,/
CCc1cccc2c1NC(=O)C21N2CCCC2C(C(=O)c2ccc3ccccc3c2)C12C(=O)Nc1ccccc12 (stereo unspecified),-18%[10 µM],-7%,-1%,-28%,20µM*
C=CCSc1nnc(NC(=O)c2cccc(S(=O)(=O)N(C)c3ccccc3)c2)s1,-18%[0.074 µM],?,?,10µM*,?
Cc1cc(/C=N/NC(N)=S)c(C)n1-c1ccc(Cl)cc1,6%[10 µM],-12%,-3%,7%,32µM*
